High-throughput results from PubChem.
Sampled rows, rich in hits. Any-hit rate of the full collection: about 4%.
RecA intein inh – Mtb RecA intein splicing inhibitors, primary screen, biochemical, fluorescence, HTS; Protein RecA (Mycobacterium tuberculosis (strain ATCC 25618 / H37Rv)), P9WHJ3; cell-free RecA intein splicing; inhibition, % (concentration not given with the values); 290,000 compounds, 0.75% hits; AID 2221, 2009; in the data active = inhibition above about 30%; inconclusive = no clear call, values can overlap the other calls
Target sequence (P9WHJ3 whole entry, looked up): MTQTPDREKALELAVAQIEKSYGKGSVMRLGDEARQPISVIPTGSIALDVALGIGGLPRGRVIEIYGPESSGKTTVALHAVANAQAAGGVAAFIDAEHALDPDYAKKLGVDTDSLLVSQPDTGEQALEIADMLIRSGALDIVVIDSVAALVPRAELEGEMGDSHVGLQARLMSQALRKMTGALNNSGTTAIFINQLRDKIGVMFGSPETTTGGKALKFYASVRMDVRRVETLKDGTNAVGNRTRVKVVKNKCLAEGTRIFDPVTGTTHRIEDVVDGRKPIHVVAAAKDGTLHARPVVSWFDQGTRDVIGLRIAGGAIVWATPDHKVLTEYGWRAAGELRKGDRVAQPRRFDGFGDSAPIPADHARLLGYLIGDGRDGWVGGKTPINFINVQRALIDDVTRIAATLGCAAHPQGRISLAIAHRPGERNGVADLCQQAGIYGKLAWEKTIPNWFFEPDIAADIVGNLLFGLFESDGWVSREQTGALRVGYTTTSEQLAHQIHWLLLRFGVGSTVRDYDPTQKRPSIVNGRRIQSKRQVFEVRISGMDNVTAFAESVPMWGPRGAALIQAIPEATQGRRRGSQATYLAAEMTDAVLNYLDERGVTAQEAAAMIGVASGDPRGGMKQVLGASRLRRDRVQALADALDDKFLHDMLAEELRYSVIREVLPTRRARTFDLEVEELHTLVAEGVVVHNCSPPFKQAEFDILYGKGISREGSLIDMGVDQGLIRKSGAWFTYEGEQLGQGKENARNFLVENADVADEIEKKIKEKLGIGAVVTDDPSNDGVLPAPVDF
Mtb betalactam – beta-lactam sensitization of Mtb H37Rv, H37Rv; M. tuberculosis H37Rv growth with meropenem, percent inhibition; 330,000 compounds, 0.27% hits; inhibition, % at 25 µM; AID 434955, 2010; call rule not given here;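 note: growth measured after seven days incubation then overnight dye step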
Mtb FBA inh – Mtb FBA enzyme inhibitors, primary screen, biochemical, fluorescence, strain H37Rv; Fructose-bisphosphate aldolase (Mycobacterium tuberculosis (strain ATCC 25618 / H37Rv)), …; inhibition, % at 1 µM; 360,000 compounds, 2.3% hits; purified M. tuberculosis FBA, fluorescence read-out
GDH-TPI counter-1 – GDH-TPI coupling enzyme inhibitors, primary screen, artefact control for M. tuberculosis FBA inhibitor project, biochemical, absorbance, full deck | AID 588335, 2011 | 360,000 compounds, 1.2% hits | GDH-TPI coupled enzyme counterscreen, NADH absorbance | inhibition, % at 4.8 µM; in the data active = inhibition above about 30%
Rv3671c protease – Rv3671c serine protease inhibitors, primary screen, biochemical, fluorescence polarization, M. tuberculosis H37Rv; AID 2606, 2010; inhibition, % at 5.96 µM; 320,000 compounds, 0.048% hits; P9WHR9; in the data active = inhibition above about 38%;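 note: extracellular domain of Rv3671c used as enzyme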
Mtb UGM inh – M. tuberculosis UGM enzyme inhibitors, primary screen, biochemical, fluorescence polarization, single point; AID 504406, 2011; UDP-galactopyranose mutase (Mycobacterium tuberculosis (strain ATCC 25618 / H37Rv)), …; 320,000 compounds, 0.06% hits; inhibition, % at 10 µM; purified UGM, fluorescence polarization probe displacement; in the data active = inhibition above about 10%, passing the limit was not always enough; inconclusive = no clear call, values can overlap the other calls
Mtb FBA confirm – M. tuberculosis aldolase blockers, biochemical, fluorescence, strain H37Rv, confirmation; shares compounds with Mtb FBA inh; purified M. tuberculosis FBA, fluorescence read-out; inhibition, % at 1 µM; 5,600 compounds, 78% hits; AID 651616, 2012
GDH-TPI counter-2 – GDH-TPI coupling enzyme inhibitors, artefact control for M. tuberculosis FBA inhibitor project, biochemical, fluorescence, high throughput; shares compounds with Mtb FBA inh; GDH-TPI coupled enzyme counterscreen; inhibition, % at 1 µM; 5,600 compounds, 81% hits; in the data active = inhibition above about 10%
Hits are given with their value. Cut-off read from the data, not from the text of the source, unless noted: active = inhibition above about 27%; inactive = the rest.

NC(=O)C1CCN(c2nc(-c3ccc4ccccc4c3)cs2)CC1 was read as Mtb betalactam inactive, Mtb FBA inh inactive, GDH-TPI counter-1 inactive, Rv3671c protease inactive and Mtb UGM inh inactive.
`COc1ccc2oc(C(=O)OCC(=O)Nc3ccc(C(=O)N(C)C)cc3)c(C)c2c1` gave RecA intein inh inactive, Mtb betalactam inactive, Mtb FBA inh 28, GDH-TPI counter-1 inactive, Rv3671c protease inactive, Mtb UGM inh inactive, Mtb FBA confirm 44 and GDH-TPI counter-2 44.
O=C(CSc1nc2nc(-c3cccs3)cc(C(F)(F)F)c2c(=O)[nH]1)Nc1c(F)c(F)c(F)c(F)c1F was read as RecA intein inh inactive, Mtb betalactam inactive, Mtb FBA inh inactive, GDH-TPI counter-1 inactive, Rv3671c protease inactive and Mtb UGM inh inactive.
`O=C(CCCC(=O)NCC1CCCO1)NCC1CCCO1` (stereo not given) gave RecA intein inh inactive, Mtb betalactam inactive, Mtb FBA inh inactive, GDH-TPI counter-1 inactive, Rv3671c protease inactive and Mtb UGM inh inactive.
Clc1ccc2nc(-c3ccccc3)cn2c1 was read as RecA intein inh inactive, Mtb betalactam inactive, Mtb FBA inh inactive, GDH-TPI counter-1 inactive, Rv3671c protease inactive and Mtb UGM inh inactive.
`CCCOc1cc(N)ccc1C(=O)OCCN(CC)CC` gave Mtb betalactam inactive, Mtb FBA inh inactive, GDH-TPI counter-1 inactive, Rv3671c protease inactive and Mtb UGM inh inactive.
COc1cc(C2C3=C(COC3=O)OC(C)(C)Oc3cc4c(cc32)OCO4)cc(OC)c1OC (stereo not given) was read as Mtb FBA inh inactive and GDH-TPI counter-1 inactive.
For Cc1nc2nc(COc3ccccc3)nn2c(C)c1Cl the results were Mtb betalactam inactive, Mtb FBA inh 39, GDH-TPI counter-1 inactive, Rv3671c protease inactive, Mtb UGM inh inactive, Mtb FBA confirm active and GDH-TPI counter-2 189.
For COc1cc(/C=N\NC(=O)CNC(=O)C2COc3ccccc3O2)ccc1O (stereo not given) the results were RecA intein inh inactive, Mtb betalactam inactive, Mtb FBA inh inactive, GDH-TPI counter-1 inactive, Rv3671c protease inactive and Mtb UGM inh inactive.
For COc1ccccc1CNc1nc(-c2ccccc2CO)c2sccc2n1 the results were Mtb FBA inh 50.6, GDH-TPI counter-1 inactive, Mtb FBA confirm 130.4 and GDH-TPI counter-2 90.4.
Screening CCCc1cc(=O)[nH]c(SCC(=O)Nc2sc3c(c2C(N)=O)CCCC3)n1 returned Mtb betalactam inactive, Mtb FBA inh inactive, GDH-TPI counter-1 inactive, Rv3671c protease inactive and Mtb UGM inh inactive.
O=C(O)CN1C(=O)/C(=C/c2cccc(Cl)c2)Oc2ccccc21 was read as RecA intein inh inactive, Mtb betalactam inactive, Mtb FBA inh 67, GDH-TPI counter-1 inactive, Rv3671c protease inactive, Mtb UGM inh inactive, Mtb FBA confirm active and GDH-TPI counter-2 active.
For COc1ccc2c(C)c(C(=O)N3CC[C@@H](N4CCC(O)CC4)[C@H](O)C3)oc2c1 the results were RecA intein inh inactive, Mtb betalactam inactive, Mtb FBA inh 45, GDH-TPI counter-1 inactive, Rv3671c protease inactive, Mtb UGM inh inactive, Mtb FBA confirm 105 and GDH-TPI counter-2 81.
`COc1ccc(-c2cc(C(=O)O)c3c(C)nn(-c4ccccn4)c3n2)cc1` gave RecA intein inh inactive, Mtb betalactam inactive and Rv3671c protease inactive.
Cc1ccn2cc(-c3cccc(NS(C)(=O)=O)c3)nc2c1 was read as RecA intein inh inactive, Mtb betalactam inactive, Mtb FBA inh 37, GDH-TPI counter-1 inactive, Rv3671c protease inactive, Mtb UGM inh inactive, Mtb FBA confirm 60 and GDH-TPI counter-2 31.
